Activity calls are given as the source filed them. Rule for the calls: active = hit-call score of the fitted dose curve at least 0.9, where 1 is the maximum; inactive = score below 0.9.
What was measured:
[1] = APR_HepG2_CellLoss_72hr: Apredica 72-hour HepG2 Assay for Cell Loss (AID 2282915); settings: high-content imaging
Procedure, shortened: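 HepG2 cells exposed 72 h to compound at 0.39–200 uM (10 concentrations, duplicate) in 0.5% DMSO. Fixed with 3.7% formaldehyde and Hoechst 33342-stained. Imaged at 20x; nuclear count gives cell number, fitted bidirectionally versus DMSO.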

[2] = APR_HepG2_P-H2AX_72hr: Apredica 72-hour HepG2 Assay for H2AX Phosphorylation (AID 2282916); settings: imaging, actives raise or lower the signal;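 note: phospho-histone H2A.x immunostain intensity per cell marking DNA damage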
Procedure, shortened: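 Human hepatoma HepG2 cells are dosed across ten concentrations (0.39 to 200 uM, 0.5% v/v DMSO) and incubated 72 hr. Phospho-histone H2A.x is then detected by antibody staining alongside c-Jun and Hoechst, and quantified by automated fluorescence imaging.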

[3] = APR_HepG2_MitoticArrest_72hr: Apredica 72-hour HepG2 Assay for Mitotic Arrest (AID 2282918); settings: high-content imaging, actives raise or lower the signal
Procedure, shortened: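 HepG2 cells treated 72 h at 0.39–200 uM, 0.5% DMSO final; formaldehyde-fixed, stained with Hoechst 33342 and phospho-histone H3 antibody, imaged by high-content fluorescence; bidirectional fit versus DMSO.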

[4] = APR_HepG2_MicrotubuleCSK_72hr: Apredica 72-hour HepG2 Assay for Microtubule CSK Stabilty (AID 2282919); settings: HepG2 microtubule cytoskeleton, high-content imaging, actives raise or lower the signal
Procedure, shortened: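 HepG2, 72 hr cmpd exposure, 0.39–200 uM (10 pts, duplicate), 0.5% DMSO. 3.7% formaldehyde fix, 0.5% Triton perm, anti-alpha-tubulin/Cy5 plus Hoechst. HCS fluorescence intensity; bidirectional fit vs DMSO baseline; taxol as positive control.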

[5] = APR_HepG2_P-H2AX_24hr: Apredica 24-hour HepG2 Assay for H2AX Phosphorylation (AID 2282920); settings: high-content imaging, actives raise or lower the signal
Procedure, shortened: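 HepG2 cells dosed 24 h at 0.39–200 uM (10 points, duplicate, 0.5% DMSO final). Formaldehyde-fixed and permeabilized, then immunostained for phospho-H2A.x with Hoechst. Fluorescence quantified by high-content imaging, fitted bidirectionally versus DMSO.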

[6] = APR_HepG2_StressKinase_72hr: Apredica 72-hour HepG2 Assay for Stress Kinase (AID 2282921); settings: HepG2 stress kinase (phospho-c-Jun) imaging, actives raise or lower the signal
Procedure, shortened: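 After a 72 h compound treatment spanning 0.39 to 200 uM, formaldehyde-fixed cells are labelled for phosphorylated c-Jun and nuclei, imaged by automated fluorescence microscopy, and activity is fitted in both directions relative to DMSO controls.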

[7] = APR_HepG2_StressKinase_24hr: Apredica 24-hour HepG2 Assay for Stress Kinase (AID 2282922); settings: HepG2 stress kinase (phospho-c-Jun) imaging, actives raise or lower the signal
Procedure, shortened: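 Read-out: phospho-c-Jun immunofluorescence (Cy3 secondary) quantified by high-content imaging at 20x, nuclei defined by Hoechst 33342. Human HepG2 liver cells dosed 24 hr, 0.39–200 uM, DMSO 0.5% v/v; gain or loss of signal fitted relative to DMSO.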

[8] = APR_HepG2_p53Act_72hr: Apredica 72-hour HepG2 Assay for p53 Activation (AID 2282923); settings: high-content imaging, actives raise or lower the signal;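 note: average cellular p53 protein immunofluorescence intensity in HepG2 cells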
Procedure, shortened: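 Imaging-based endpoint: after 72 hr compound exposure (up to 200 uM, 0.5% DMSO), fixed and permeabilized monolayers were labelled with anti-p53 antibody and imaged; signal change in either direction was fitted relative to DMSO controls.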

[9] = APR_HepG2_NuclearSize_72hr: Apredica 72-hour HepG2 Assay for Nuclear Size (AID 2282925); settings: high-content imaging, actives raise or lower the signal
Procedure, shortened: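 Read-out: nuclear diameter from Hoechst 33342 images (ArrayScan, 20x, six fields/well), via cell-cycle image analysis. HepG2 were dosed 0.39–200 uM for 72 hr in 0.5% DMSO. Bidirectional fit relative to DMSO.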

[10] = ATG_CRE_CIS: Attagene CIS-FACTORIAL HepG2 Assay for human cAMP Responsive Element (CRE) binding protein 3 (AID 2282926); settings: HepG2 CRE cis-reporter, Attagene multiplexed mRNA; actives raise or lower the signal
Procedure, shortened: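 Induced reporter mRNA from a CRE cis element, measured in HepG2 among many multiplexed units at 24 h. Detection used RT-PCR plus capillary electrophoresis of fluorescent fragments; DMSO served as negative control.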

[11] = target: CCAAT/enhancer-binding protein beta (Homo sapiens) (UniProt P17676); assay: ATG_C_EBP_CIS: Attagene CIS-FACTORIAL HepG2 Assay for human CCAAT/Enhancer Binding Protein (C/EBP) beta (AID 2282927); settings: HepG2 Attagene cis-factorial transcription factor reporter; actives raise or lower the signal
Procedure, shortened: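 HepG2 transiently transfected with multiplexed reporter units under cis-regulatory promoters reporting endogenous C/EBPb activity. After 24 h exposure, reporter mRNA assayed by RT-PCR, fluorescent labelling, HpaI digestion and capillary electrophoresis; bidirectional fitting versus DMSO.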

[12] = ATG_CMV_CIS: Attagene CIS-FACTORIAL HepG2 Assay for human CMV (Internal Marker) (AID 2282928); settings: HepG2 CMV promoter reporter, transcription factor profiling; actives raise or lower the signal;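 note: endpoint acts as a background internal control marker rather than a target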
Procedure, shortened: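 Reporter transcripts from transfected HepG2 cells are isolated after 24 h of chemical dosing, reverse-transcribed and amplified. Fragments labeled with 6-FAM are cut with HpaI and quantified by capillary electrophoresis; DMSO defines baseline.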

[13] = ATG_DR4_LXR_CIS: Attagene CIS-FACTORIAL HepG2 Assay for human Liver X Receptor (LXR), DR4 submotif (AID 2282929); settings: HepG2 Attagene DR4 cis-reporter, mRNA transcription; actives raise or lower the signal
Procedure, shortened: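 Endogenous factor activity at a DR4 cis-element is read as reporter mRNA in transiently transfected HepG2 cells. Exposure lasts 24 h; transcripts are amplified, fluorescently labelled and sized by capillary electrophoresis, with DMSO as baseline.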

[14] = target: Aryl hydrocarbon receptor (Homo sapiens) (UniProt P35869); assay: ATG_Ahr_CIS: Attagene CIS-FACTORIAL HepG2 Assay for human Aryl Hydrocarbon Receptor (Ahr) (AID 2282930); settings: HepG2 AhR cis-factorial reporter transcription; actives raise or lower the signal
Procedure, shortened: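 HepG2 cells transiently transfected with cis-element-driven multiplexed reporter units; endogenous AhR activity read as reporter mRNA 24 h after dosing, via RT-PCR, 6-FAM labelling, HpaI digestion and capillary electrophoresis. Bidirectional fit relative to DMSO.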

[15] = ATG_AP_1_CIS: Attagene CIS-FACTORIAL HepG2 Assay for human Activator Protein 1 (AP-1) (AID 2282931); settings: HepG2 Attagene cis-factorial AP-1 reporter mRNA; actives raise or lower the signal
Procedure, shortened: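 Fluorescence of labelled PCR fragments separated by capillary electrophoresis gives reporter mRNA levels. HepG2 with transfected cis-regulated reporter units, 24 h exposure; DMSO serves as baseline for bidirectional curve fits.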

[16] = ATG_AP_2_CIS: Attagene CIS-FACTORIAL HepG2 Assay for human Activator Protein 2 (AP-2) (AID 2282932); settings: HepG2 AP-2 cis-reporter, Attagene transcription factor profiling; actives raise or lower the signal
Procedure, shortened: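 Liver-derived HepG2 line, cis-reporter system measuring endogenous factors; 24 h dosing; reporter mRNA detected by fluorescent RT-PCR and capillary electrophoresis.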

[17] = ATG_BRE_CIS: Attagene CIS-FACTORIAL HepG2 Assay for human Bone Morphogenetic Protein (BMP) Response Element (BRE) (AID 2282933); settings: HepG2 BMP response element reporter, Attagene transcription factor profiling; actives raise or lower the signal
Procedure, shortened: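 Gain- or loss-of-signal was derived by bidirectional fitting against DMSO controls. The signal came from reporter mRNA, measured by RT-PCR and capillary electrophoresis, in HepG2 cells transiently carrying multiple reporter units and dosed for 24 h.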

[18] = target: Retinoic acid receptor alpha (Homo sapiens) (UniProt P10276); assay: ATG_DR5_RAR_CIS: Attagene CIS-FACTORIAL HepG2 Assay for human Retinoic Acid Receptor Alpha (RARE), DR5 submotif (AID 2282934); settings: HepG2 Attagene cis-factorial RARE DR5 reporter, mRNA; actives raise or lower the signal;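 for AC50: reporter responds to endogenous RAR alpha beta and gamma in HepG2 not RARA alone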
Procedure, shortened: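 HepG2 cells transiently transfected with multiplexed reporter units; DR5 cis-element drives reporter through endogenous transcription factors. After 24 h dosing, reporter mRNA quantified by RT-PCR, fluorescent labeling, HpaI digestion and capillary electrophoresis; bidirectional fitting versus DMSO.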

[19] = APR_HepG2_MitoMass_72hr: Apredica 72-hour HepG2 Assay for Mitochondrial Mass (AID 2282924); settings: high-content imaging, actives raise or lower the signal;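 note: MitoTracker Red CMXRos stain intensity per cell imaged as mitochondrial mass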
Procedure, shortened: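 Read-out: MitoTracker Red fluorescence intensity from automated imaging (20x, six fields per well) in human HepG2 liver cells. Dosing ran 72 hr, 0.39–200 uM, 0.5% DMSO; bidirectional curve fitting versus DMSO baseline.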

Measured: AC50

CCAAT/enhancer-binding protein beta (Homo sapiens), sequence (P17676 whole entry, looked up): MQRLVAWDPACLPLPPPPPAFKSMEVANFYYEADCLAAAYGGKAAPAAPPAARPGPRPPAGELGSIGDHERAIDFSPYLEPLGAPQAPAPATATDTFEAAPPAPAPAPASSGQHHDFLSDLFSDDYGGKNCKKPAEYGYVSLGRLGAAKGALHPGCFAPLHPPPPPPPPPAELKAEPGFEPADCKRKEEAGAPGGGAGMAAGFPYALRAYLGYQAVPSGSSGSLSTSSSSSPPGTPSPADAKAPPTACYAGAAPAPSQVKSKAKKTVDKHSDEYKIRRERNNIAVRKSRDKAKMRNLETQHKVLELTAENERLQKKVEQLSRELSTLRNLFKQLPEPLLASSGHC
Retinoic acid receptor alpha (Homo sapiens), sequence (P10276 whole entry, looked up): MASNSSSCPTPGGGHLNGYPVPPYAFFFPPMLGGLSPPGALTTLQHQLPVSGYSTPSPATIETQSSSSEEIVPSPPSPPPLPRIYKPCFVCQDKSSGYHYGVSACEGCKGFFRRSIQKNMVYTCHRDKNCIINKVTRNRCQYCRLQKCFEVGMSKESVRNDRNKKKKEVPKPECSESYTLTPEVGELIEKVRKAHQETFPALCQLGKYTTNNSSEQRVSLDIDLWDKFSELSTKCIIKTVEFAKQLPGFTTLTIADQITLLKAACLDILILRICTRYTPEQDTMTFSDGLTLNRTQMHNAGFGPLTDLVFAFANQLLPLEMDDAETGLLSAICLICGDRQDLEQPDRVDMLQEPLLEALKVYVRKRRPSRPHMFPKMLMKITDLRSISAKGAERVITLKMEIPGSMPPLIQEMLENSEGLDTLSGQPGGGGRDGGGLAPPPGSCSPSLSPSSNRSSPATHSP
Aryl hydrocarbon receptor (Homo sapiens), sequence (P35869 whole entry, looked up): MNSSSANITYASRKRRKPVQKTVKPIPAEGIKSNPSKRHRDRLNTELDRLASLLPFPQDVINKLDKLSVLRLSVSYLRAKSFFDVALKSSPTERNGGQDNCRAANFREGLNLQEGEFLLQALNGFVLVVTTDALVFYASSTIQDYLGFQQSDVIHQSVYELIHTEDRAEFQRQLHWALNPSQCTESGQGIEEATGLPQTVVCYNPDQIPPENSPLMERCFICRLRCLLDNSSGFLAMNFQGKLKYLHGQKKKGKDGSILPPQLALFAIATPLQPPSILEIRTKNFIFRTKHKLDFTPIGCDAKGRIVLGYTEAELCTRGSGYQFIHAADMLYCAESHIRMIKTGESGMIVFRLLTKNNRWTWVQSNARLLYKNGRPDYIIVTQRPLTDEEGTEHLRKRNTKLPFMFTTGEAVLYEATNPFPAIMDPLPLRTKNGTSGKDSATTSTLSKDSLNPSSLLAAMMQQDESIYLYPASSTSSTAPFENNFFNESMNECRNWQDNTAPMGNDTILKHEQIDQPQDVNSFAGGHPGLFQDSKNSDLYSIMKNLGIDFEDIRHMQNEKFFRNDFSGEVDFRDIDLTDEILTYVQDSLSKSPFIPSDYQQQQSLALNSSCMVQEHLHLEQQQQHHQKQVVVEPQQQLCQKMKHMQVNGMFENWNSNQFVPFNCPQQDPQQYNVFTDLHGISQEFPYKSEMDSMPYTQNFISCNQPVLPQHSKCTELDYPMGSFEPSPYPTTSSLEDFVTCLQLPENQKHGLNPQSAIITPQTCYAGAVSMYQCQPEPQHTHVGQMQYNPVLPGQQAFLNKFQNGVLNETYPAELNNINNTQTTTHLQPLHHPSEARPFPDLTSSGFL

Cc1cc(C)nc(Nc2ccccc2)n1
active: [1] 46.3 µM | [10] 7.42 µM | [11] 6.27 µM | [15] 30.4 µM | [17] 27 µM
not listed: [19]
inactive: all other assays above

COC(=O)NS(=O)(=O)c1ccc(N)cc1
active: [11] 13.2 µM
not listed: [6] | [18]
inactive: all other assays above

CC(C)=CC1C(C(=O)OCc2coc(Cc3ccccc3)c2)C1(C)C (stereo unspecified)
active: [1] 40.1 µM | [4] 74.2 µM | [10] 13.2 µM | [13] 73.6 µM | [15] 14.3 µM | [17] 15.5 µM | [18] 8.01 µM
not listed: [6] | [8]
inactive: all other assays above

Cc1nc(N(C)C)nc(OC(=O)N(C)C)c1C
not listed: [8]
inactive: all other assays above

Nc1cnn(-c2ccccc2)c(=O)c1Cl
active: [14] 50 µM
not listed: [6] | [18]
inactive: all other assays above

CC(C)N1C(=O)N(c2ccccc2)CSC1=NC(C)(C)C
active: [1] 42.5 µM | [4] 32.6 µM | [5] 111 µM
not listed: [6] | [18] | [19]
inactive: all other assays above

Clc1nc(Cl)nc(Nc2ccccc2Cl)n1
active: [10] 76.6 µM | [11] 75.5 µM | [12] 27.4 µM | [15] 50 µM
not listed: [6]
inactive: all other assays above
